Test [1] can be described thus: qHTS assay to identify small molecule antagonists of the glucocorticoid receptor (GR) signaling pathway - cell viability counter screen (AID 720693; further: nearly all actives have a fitted effect of over 55% in size). (In general: Quantitative high-throughput screening tests each substance at several concentrations.)
A short description of test [2]: qHTS assay for identifying genotoxic compounds that show differential cytotoxicity against isogenic chicken DT40 cell lines with known DNA damage response pathways - Rev3 mutant cell line (AID 743014). Further: nearly all actives have a fitted effect of over 55% in size. Further: potency means the concentration at half of the fitted maximal effect.
The nature of test [3]: qHTS assay to identify small molecule antagonists of the androgen receptor (AR) signaling pathway using the MDA cell line - cell viability counter screen (AID 743041; further: nearly all actives have a fitted effect of over 45% in size). Summed up: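 Using the breast carcinoma line MDA-kb2 AR-luc, test chemicals were co-incubated with R1881 for 16 h; CellTiter-Fluor reagent, added at 15.5 h, provided a fluorescence measure of live cells.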
The nature of test [4]: qHTS assay to identify small molecule antagonists of the thyroid receptor (TR) signaling pathway - cell viability counter screen (AID 743064). Further: nearly all actives have a fitted effect of over 50% in size. Further: potency means the concentration at half of the fitted maximal effect. Put shortly:
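GH3.TRE-Luc rat pituitary cells dosed after 4 hr plating, co-stimulated with T3 at 1 nM final, incubated 23.5 h at 37 C. Viability measured in the same wells by CellTiter-Fluor fluorescence after 30 min further at 37 C.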

A short description of test [5]: qHTS assay to identify small molecule antagonists of the thyroid receptor (TR) signaling pathway (AID 743065). Further: nearly all actives have a fitted effect of over 55% in size. Further: potency means the concentration at half of the fitted maximal effect. Put shortly:
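Antagonism measured as loss of luciferase signal in GH3 cells stably carrying a TRE-luciferase reporter, co-treated with compound and T3 (1 nM final) for 23.5 h at 37 C. Viability was read in the same well by CellTiter-Fluor.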

Test [6] relates to thyroid hormone receptor (rat, GH3 cells). Put plainly: qHTS assay to identify small molecule agonists of the thyroid receptor (TR) signaling pathway (AID 743066; calls by dose curve).
The nature of test [7]: qHTS assay to identify small molecule antagonists of the estrogen receptor alpha (ER-alpha) signaling pathway - cell viability counter screen (AID 743074; calls by dose curve; further: nearly all actives have a fitted effect of over 45% in size).
Test [8] is described as follows: qHTS assay to identify small molecule antagonists of the estrogen receptor alpha (ER-alpha) signaling pathway using the BG1 cell line - cell viability counter screen (AID 743081).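 Further: compound given together with 17beta-estradiol as the ER stimulus; series mostly up to about 70 µM; nearly all actives have a fitted effect of over 45% in size.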
Test [9] deals with Aromatase (Homo sapiens) (UniProt P11511). As to the kind of experiment: qHTS assay to identify aromatase inhibitors (AID 743083). Further: series mostly up to about 70 µM; nearly all actives have a fitted effect of over 55% in size.
The nature of test [10]: qHTS assay for identifying genotoxic compounds that show differential cytotoxicity against isogenic chicken DT40 cell lines with known DNA damage response pathways - Rad54/Ku70 mutant cell line (AID 743015). Further: nearly all actives have a fitted effect of over 60% in size. Further: potency means the concentration at half of the fitted maximal effect.
A short description of test [11]: qHTS assay to identify small molecule antagonists of the androgen receptor (AR) signaling pathway - cell viability counter screen (AID 743033; further: nearly all actives have a fitted effect of over 45% in size).
The target in test [12] is Estrogen receptor (Homo sapiens) (UniProt P03372). Put plainly: qHTS assay to identify small molecule agonists of the estrogen receptor alpha (ER-alpha) signaling pathway (AID 743075; calls by dose curve).
The nature of test [13]: qHTS assay for identifying genotoxic compounds that show differential cytotoxicity against isogenic chicken DT40 cell lines with known DNA damage response pathways - wild type cell line (AID 743012). Further: nearly all actives have a fitted effect of over 60% in size. Further: potency means the concentration at half of the fitted maximal effect. Put shortly: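 Luminescent ATP viability signal (CellTiter-Glo, 30 min RT) recorded after wild type DT40 cells were incubated with compounds for 40 h at 37 C/5% CO2.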
For test [14], the target named is Estrogen receptor (Homo sapiens) (UniProt P03372). As to the kind of experiment: qHTS assay to identify small molecule antagonists of the estrogen receptor alpha (ER-alpha) signaling pathway (AID 743069; active means well fitted curve in the direction sought with a large enough effect in the signal ratio in the repeat runs, not every such curve was filed as active; the % refers to the signal ratio). Summed up:
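Fluorescence intensity from a beta-lactamase FRET substrate served as the read-out. Cells: HEK293 with stably integrated ER-alpha-UAS-bla reporter. Agonist 17beta-estradiol was co-added with compounds; incubation 18 hr at 37C, substrate 2 hr at room temperature.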

Test [15] is described as follows: qHTS assay to identify small molecule antagonists of the estrogen receptor alpha (ER-alpha) signaling pathway using the BG1 cell line (AID 743080; calls by dose curve;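 further: BG1 cells stimulated with 17beta-estradiol alongside compound; series mostly up to about 70 µM; nearly all actives have a fitted effect of over 25% in size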). Summed up: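 Seeding, 24 h rest, compound transfer from DMSO, 17beta-estradiol addition, 21.5 h incubation, CellTiter-Fluor (30 min, 37 C), then ONE-Glo (30 min, room temperature): this sequence was run on BG1-Luc-4E2 reporter cells.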

For test [16], the target named is Estrogen receptor (Homo sapiens) (UniProt P03372). Put plainly: qHTS assay to identify small molecule agonists of the estrogen receptor alpha (ER-alpha) signaling pathway using the BG1 cell line (AID 743079). Further: nearly all actives have a fitted effect of over 20% in size.

Each structure is given as a SMILES string. Results filed as inconclusive are left out. Unmarked numbers belong to inactive results. Activity calls are given as the source filed them. Unless noted, the call rests on the fitted dose curve; in most records, active means well fitted curve in the direction sought with a large enough effect in the repeat runs; inconclusive means weak or mixed curves; inactive means no such curve, though single readings can be large; an effect the other way counts as inactive or inconclusive.

Sequence of Aromatase (Homo sapiens) (P11511 whole entry, looked up): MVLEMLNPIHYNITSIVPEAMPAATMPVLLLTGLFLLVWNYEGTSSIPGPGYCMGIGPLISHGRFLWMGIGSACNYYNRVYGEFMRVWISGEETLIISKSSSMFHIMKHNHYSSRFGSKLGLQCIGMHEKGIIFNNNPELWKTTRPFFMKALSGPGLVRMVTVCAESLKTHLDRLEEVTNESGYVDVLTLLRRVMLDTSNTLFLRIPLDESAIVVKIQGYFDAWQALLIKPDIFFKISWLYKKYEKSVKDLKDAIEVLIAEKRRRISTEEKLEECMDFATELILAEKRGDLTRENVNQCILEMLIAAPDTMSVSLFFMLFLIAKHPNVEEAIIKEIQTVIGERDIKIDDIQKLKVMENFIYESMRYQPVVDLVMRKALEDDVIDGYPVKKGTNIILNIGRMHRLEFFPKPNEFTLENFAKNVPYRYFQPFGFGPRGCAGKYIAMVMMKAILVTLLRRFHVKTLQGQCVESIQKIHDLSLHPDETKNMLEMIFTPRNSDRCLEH
Sequence of Estrogen receptor (Homo sapiens) (P03372 whole entry, looked up): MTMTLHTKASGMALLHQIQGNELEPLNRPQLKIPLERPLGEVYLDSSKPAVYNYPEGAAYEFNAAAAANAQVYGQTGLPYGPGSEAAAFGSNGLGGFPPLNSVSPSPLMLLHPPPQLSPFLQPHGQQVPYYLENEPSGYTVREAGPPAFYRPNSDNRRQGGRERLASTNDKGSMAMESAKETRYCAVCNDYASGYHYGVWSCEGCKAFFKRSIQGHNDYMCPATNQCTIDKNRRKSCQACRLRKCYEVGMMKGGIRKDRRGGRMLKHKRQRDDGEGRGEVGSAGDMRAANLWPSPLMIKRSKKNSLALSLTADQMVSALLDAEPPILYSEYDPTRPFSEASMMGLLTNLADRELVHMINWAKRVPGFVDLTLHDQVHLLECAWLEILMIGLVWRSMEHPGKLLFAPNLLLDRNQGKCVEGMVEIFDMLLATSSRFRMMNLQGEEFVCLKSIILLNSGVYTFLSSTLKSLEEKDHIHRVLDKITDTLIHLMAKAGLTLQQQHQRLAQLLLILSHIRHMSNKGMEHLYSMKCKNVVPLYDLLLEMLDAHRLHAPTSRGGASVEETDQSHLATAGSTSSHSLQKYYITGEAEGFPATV

Consider `OCc1ccccc1O`, for which the call in [1] and in test [6] was inactive. The Potency entry in test [2], in [3], in [4], in test [5], in test [7] and in test [8] was “inactive” each time. In [9], the Potency result was “inactive”.

In the case of `Nc1ccc(Oc2ccc(N)c(N)c2)cc1`, the compound was classed as inactive in test [1], in [11], in test [6] and in [12]. Further, the Potency in test [2] was 7.7 µM (active); in [10], 13.7 µM (active). Further, the Potency result in test [7] and in test [8] was “inactive” in each case.

Consider `CCCCNCCCC`, for which the Potency result in [13], in [2], in test [10], in [3], in test [5] and in test [7] was “inactive” throughout. Moreover, the Potency result in test [8] and in test [9] was “inactive” each time. For the same compound, the compound was classed as inactive in test [11] and in test [6].

For `O=S(=O)(O)C(F)(F)F`, the Potency entry in test [13], in [2], in [10], in test [3], in test [4] and in [5] was “inactive” each time. In addition, the Potency entry in test [14], in test [7], in test [8] and in test [9] was “inactive” throughout. In addition, the result in [11], in [6], in [12] and in test [15] was inactive.

`CN(CCCN1c2ccccc2CCc2ccccc21)CC(=O)c1ccc(Cl)cc1`: the Potency in test [13] was 9.44 µM (active); in [2] it was 13.3 µM (active); in test [10], 13.3 µM (active); in test [4] it was 11.9 µM (active); in test [5] it was 26.6 µM (active). The Potency result in test [14], in test [7], in [16], in test [8] and in test [9] was “inactive” in each case. Moreover, the outcome in [12] and in test [15] was inactive.

In the case of `CCOC(=O)CS`, the compound was called inactive in [1] and in test [6]. Further, the Potency result in test [3], in [7], in test [8] and in test [9] was “inactive” throughout.

In the case of `CCN(CC)CCNC(=O)COc1ccc(Cl)cc1`, the compound was called inactive in [1], in [11], in test [6], in test [12] and in test [15]. Moreover, the Potency result in [3], in test [5], in [14], in test [7], in test [16] and in test [8] was “inactive” each time. For the same compound, the Potency result in test [9] is “inactive”.

In the case of `COc1cc2c(cc1N)oc1ccccc12`, the call in [1], in [11] and in [6] was inactive. Moreover, in [10], the Potency was 62.4 µM (active). Moreover, the Potency entry in test [4], in test [5], in test [7], in test [8] and in test [9] was “inactive” in each case.

In the case of `C1CCOC1`, the result in [1] and in test [11] was inactive. Moreover, the Potency result in [3], in test [4], in test [7], in test [8] and in test [9] was “inactive” throughout.

As for `Nc1ccc2ccccc2c1S(=O)(=O)O`, the Potency result in test [13], in [2], in test [10], in test [4], in [5] and in test [7] was “inactive” each time. The Potency entry in [8] was “inactive”. Further, the result in test [11] and in test [6] was inactive.

In the case of `CO[Si](C)(C)OC`, the call in [1], in test [11], in test [6], in test [12] and in test [15] was inactive. The Potency result in [3], in test [4], in test [5], in [14], in test [7] and in test [16] was “inactive” in each case. Further, the Potency result in test [8] and in test [9] was “inactive” in each case.

`ICCc1ccccc1`: the outcome in test [1], in test [11], in test [6] and in test [15] was inactive. In addition, the Potency entry in [4], in test [5], in test [14], in [7], in [16] and in [8] was “inactive” each time. The Potency entry in [9] is “inactive”.
